The list is not random: actives were taken first. Their share in the collection is about 0.99%.
AMA1 RON2 block – inhibitors of Plasmodium falciparum AMA1-RON2 interaction. AlphaScreen AMA1-biotinylated RON2 peptide binding. Potency, µM (doses to about 58.2 µM), for the others: at the highest dose activity change, negative = inhibition, most hits filed as inhibitors. 0.2% of 360,000 active. AID 720542;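 also: potency is read from the fitted curve at half-maximal effect; 0% = vehicle wells and -100% = peptide control; nearly all actives have a fitted effect of over 45% in size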
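AMA1 (3D7) with his tag at 25 nM final met compounds first, then biotinylated RON2 peptide at 25 nM; detection used donor plus acceptor beads, 10 µg/mL apiece, read by AlphaScreen after 30 min at room temperature.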
AmpC inh detg – inhibitors of E. coli AmpC beta-lactamase with detergent; P00811; AmpC hydrolysis of nitrocefin, absorbance 480 nm, 0.01% Triton; Potency, µM (highest dose often 114 µM), inactives show top-dose activity change, negative = inhibition, hits mostly inhibitors; 0.041% of 370,000 active; AID 485294;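 also: potency is read from the fitted curve at half-maximal effect; 0% = no-compound wells and -100% = no-enzyme wells; nearly all actives have a fitted effect of over 25% in size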
Target sequence (P00811 whole entry, looked up): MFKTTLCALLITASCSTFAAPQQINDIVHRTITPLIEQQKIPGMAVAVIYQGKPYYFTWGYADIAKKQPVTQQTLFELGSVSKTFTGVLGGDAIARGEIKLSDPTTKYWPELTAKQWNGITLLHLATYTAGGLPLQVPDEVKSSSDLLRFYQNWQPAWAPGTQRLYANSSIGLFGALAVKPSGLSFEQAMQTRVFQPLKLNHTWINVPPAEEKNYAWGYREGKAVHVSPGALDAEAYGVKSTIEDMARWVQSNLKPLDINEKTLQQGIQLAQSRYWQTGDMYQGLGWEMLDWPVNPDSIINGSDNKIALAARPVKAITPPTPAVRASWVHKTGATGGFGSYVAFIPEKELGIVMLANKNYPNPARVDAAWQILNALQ
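AmpC (5.3 nM in the dispensed reagent) in 20 mM phosphate pH 7.0 with 0.01% (detergent screen) or 0.0001% Triton X-100 was preincubated with compounds for 15 min at room temperature. Nitrocefin was then added from an 800 uM solution, and hydrolysis was followed at 480 nm.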
AmpC no deterg – inhibitors of E. coli AmpC beta-lactamase without detergent | P00811 | AmpC nitrocefin hydrolysis, absorbance 480 nm, 0.0001% Triton | Potency, µM (top dose mostly 57.1 µM), without a hit: at the highest dose activity change, negative = inhibition, usual class: inhibitors | 0.52% of 330,000 active;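 also: potency is read from the fitted curve at half-maximal effect; plate controls were no compound for no effect and no enzyme for full effect; nearly all actives have a fitted effect of over 20% in size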
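20 mM phosphate pH 7.0 + 0.01% (detergent screen) or 0.0001% Triton X-100; 5.3 nM AmpC reagent; cpd preinc 15 min RT; nitrocefin (800 uM stock) to start; A480 q20 s × 4 min; Activity was normalised to no-enzyme and no-compound control wells.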
SARS PLpro yeast – blocks SARS-CoV papain-like protease in a yeast assay. S. cerevisiae expressing SARS-CoV PLpro, growth rescue. Potency, µM (doses to about 32.9 µM), without a hit: at the top dose activity, positive = growth rescue, usual class: activators. 0.19% of 330,000 active. AID 485353; calls by dose curve; also: potency is read from the fitted curve at half-maximal effect; 0% is about no effect; nearly all actives have a fitted effect of over 55% in size
NS1 inh – influenza NS1 inhibition; 0.4% of 270,000 active; Potency, µM (titrated, usually from 46.1 µM), inactives show at the top dose activity, positive = more growth; calls by dose curve; also: potency is read from the fitted curve at half-maximal effect; actives are rising curves; nearly all actives have a fitted effect of over 50% in size
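In this qHTS, NS1 from influenza A is expressed in budding yeast, where it slows growth. Cells are switched from glucose to 2% galactose medium (pH 6.0, -URA), treated with compound, and growth recovery is read at OD600.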
NS1 inh valid – validation of influenza NS1 protein function inhibitors | AID 492980 | activity change, negative = inhibition, % at 32.9 µM | 1,400 tested, under 10 active | influenza NS1 function cell assay, 15-point titration | shares compounds with NS1 inh; calls by dose curve; also: 0% is about no effect
PR8 titer – reduces influenza A/PR/8/34 replication in MDCK cells; shares compounds with NS1 inh; AID 504647; virus titer (log TCID50), log10 TCID50 at 5 µM; MDCK infected influenza A/PR/8/34, virus titer TCID50; hits give low values; 30% of 95 active; call rule not given here
* hit, by the source's call; u = inconclusive; x = no result given; [ ] = another dose, or the depositor's remark. Unless noted, calls follow the shape of the dose curve; as a rule, active = well fitted curve in the direction sought with a large enough effect; inconclusive = small, poorly fitted or top-dose-only effect, or another doubt; inactive = no such curve, though single readings can be large; an effect the other way counts as inactive or inconclusive.

SMILES	AMA1 RON2 block	AmpC inh detg	AmpC no deterg	SARS PLpro yeast	NS1 inh	NS1 inh valid	others
COc1ccccc1Nc1nc(N)nc(CSC(=S)N2CCN(c3ccccc3)CC2)n1	-24%	-3%	0%	2%	x	x
Cc1cccc(NC(=O)CSCc2nc3c(nnn3Cc3ccc(F)cc3)c(=O)[nH]2)c1C	10%	u	5%	-1%	-1%	x
CS(=O)(=O)N(CC(=O)Nc1ccc(Br)cc1)c1ccccc1Br	x	-5%	x	x	x	x
Cc1cc(C)c2nc(N3CCN(C)CC3)c(C#N)cc2c1	5%	-1%	-8%	-4%	6.3µM*	-24
NC[C@@H](Cc1ccccc1)P(=O)(O)O	x	x	x	x	1%	x
NNC(=O)CN1C(c2ccccc2Br)=Nc2ccc(Br)cc2C1c1ccccc1 (stereo not given)	24%	13%	166%	16%	4.5µM*	-2	PR8 titer=8.3
Cc1ccc(CNc2ncnc3c2c(-c2ccccc2)cn3-c2ccccc2)cc1	x	13%	x	x	x	x
Oc1c(C(c2ccccc2)N2CCN(Cc3ccccc3)CC2)sc2ncnn12 (stereo not given)	1%	u	54%	0%	u	x
CCCCNc1c([N+](=O)[O-])cc(C(=O)O)cc1[N+](=O)[O-]	-11%	-6%	24%[2.29 µM]	-11%	-10%	x
O=c1cc(O)c2sc3nc(-c4cccnc4)cc(C(F)(F)F)c3c2[nH]1	-4%	u	1%	14%	10µM*	18
CCCCCN(C(=O)NC(=O)Nc1ccc(C)cc1C)S(C)(=O)=O	3%	-14%	-32%	-2%	x	x
C#CCn1c(=NC(=O)c2cc(Cl)sc2Cl)sc2cc(S(N)(=O)=O)ccc21	-6%	0%	-12%	12%	10µM*	17
CCC(O)c1cc2c(cc1NC(=O)c1ccccc1F)OCCO2 (stereo not given)	x	4%	x	x	x	x
O=C1C(c2ccc(F)cc2)N(CCc2ccccc2)C(=O)CN1C1CCCCC1 (stereo not given)	x	8%	x	x	x	x
O=C(COc1ccc(Cl)cc1Cl)Nc1ccc(C(=O)OC2CCCCC2)cc1	x	-2%	x	x	x	x
CCC(C(=O)NCCN1CCN(C)CC1)n1c(C)c2cnn(-c3ccccc3)c(=O)c2c1C (stereo not given)	-1%	-6%	64%	-3%	u	0
C/C(=N\NC(=O)c1[nH]c2c([N+](=O)[O-])cc(C)cc2c1-c1ccccc1)c1cccnc1	-9%	-1%	-1%	-8%	8.9µM*	-14
Cc1cc(Br)ccc1NC(=O)C(Cc1ccccc1)NS(=O)(=O)c1ccc(Br)s1 (stereo not given)	x	1%	x	x	x	x
COc1cccc(N2CC(O)=C(c3ccccc3)C2=N)c1	-11%	5%	-5%	18%	7.1µM*	1
COc1cc(CN(C(=O)c2cccc(C)c2)c2ccccn2)cc(OC)c1OC	x	18%	x	x	x	x
CNC(=O)CSc1nc2nn(-c3ccccc3)c(=O)c-2c2n1CCCCC2	6%	1%	-10%	5%	0%	x
O=C(NN=Cc1c(O)ccc2ccccc12)c1ccc2c(c1)OCO2	79%	x	-17%	1%	x	x
O=C(CSc1cn(CC(=O)N2CCOCC2)c2ccccc12)N1CCOCC1	-2%	7%	2%	13%	u	6
COc1ccc(S(=O)(=O)Nc2cc(C(=O)NC3CCCCCC3)ccc2N2CCOCC2)cc1	-9%	-13%	120%	14%	10µM*	1
CCCCC/C=C\C/C=C\C/C=C\C/C=C\CCCC(=O)NCC(=O)O	x	x	x	x	18µM*	12
SMILES	AMA1 RON2 block	AmpC inh detg	AmpC no deterg	SARS PLpro yeast	NS1 inh	NS1 inh valid	others
COC(=O)C1=C(C)OC(N)=C(C#N)C1c1c(C)nn(C)c1C (stereo not given)	5%	-7%	5%	10%	2.2µM*	10
CCC(=O)N1CCC2(CC1)Oc1ccc(F)cc1C(=O)C21CC(c2ccccc2)=NO1 (stereo not given)	-7%	2%	174%	-1%	-3%	x
CCOc1cc(/C=C2\C(=O)N(Cc3ccc(C)cc3)C(C)=C2C(=O)OC)ccc1O	u	u	-30%	2%	14µM*	-2
Cc1ccc(C)c(CN2C(=O)c3ccccc3S(=O)(=O)c3ccc(C(=O)NCc4ccccc4)cc32)c1	x	-2%	x	x	x	x
Cn1nc(-c2ccccc2)c(C#N)c1Sc1cccc(Cl)c1	29%	-3%	-8%	-4%	u	-14
O=C(Cc1ccccc1)NCCN1CCCC1	16%	u	-7%	3%	2.8µM*	-1
CCS(=O)(=O)Nc1cccc(C2=NN(S(=O)(=O)c3ccc(C)cc3)C(c3cccs3)C2)c1 (stereo not given)	-26%	u	-31%	-5%	13µM*	13
O=c1[nH]c(C2CCCN(S(=O)(=O)c3ccccc3)C2)nc2c1nnn2Cc1ccccc1Br (stereo not given)	-2%	u	1%	u	7.1µM*	u
O=C(COC(=O)c1ccccc1Nc1ccccc1)Nc1ccccc1	15%	u	7.1µM*	11%	-5%	x
COc1ccc(OC(C)C(=O)NCc2nc(-c3ccc(Cl)cc3)no2)cc1 (stereo not given)	x	1%	x	x	x	x
COc1ccc(OC)c(NC(=O)C(C)n2nc(C)c3c(C)n(-c4ccccc4)nc3c2=O)c1 (stereo not given)	x	15%	x	x	x	x
COc1ccc(NS(=O)(=O)c2cccc(C(=O)Nc3ccccc3C(=O)O)c2)cc1	-7%	-5%	-26%	2%	u	x
Cc1ccccc1C(=O)Nc1cccc(C(=O)Nc2ccccc2C(=O)O)c1	1%	-6%	-20%	-4%	11µM*	14
CCOC(=O)c1c(C)c(-c2ccccc2)n(CC(=O)NCCc2ccc(C)cc2)c1C	x	-4%	x	x	x	x
O=C(CN1C(=O)c2ccccc2Sc2ccc(C(=O)N3CCOCC3)cc21)Nc1ccc(Cl)cc1F	x	1%	x	x	x	x
CCOc1ccccc1NS(=O)(=O)c1cccc2nsnc12	-10%	u	-17%	-3%	3%	x
CCC(C)OC(=O)c1[nH]c2c(c1C)C(=O)CC(c1ccc(N(C)C)cc1)C2 (stereo not given)	-15%	u	-3%	-18%	10µM*	-24
O=C(/C=C/c1ccco1)c1ccc(NC(=O)C23CC4CC(CC(C4)C2)C3)cc1	5%[2.32 µM]	0%	18µM*	-16%	u	x

Compound activity from PubChem.
